In article PMC4336329 (PLoS ONE, 2015):
In all, about 310,000 compounds went through this assay and about 2,200 (0.71%) showed an effect of 50% or more. Effects have a minus sign here. This is one part of a sample in which strong results are shown more often than they occur.

biological target: human ether-à-go-go-related gene (hERG) potassium channel (human, UniProt Q12809); experiment: primary screen, population patch clamp on CHO cells stably expressing hERG; higher = less effect of the substance
Sequence (Q12809 whole entry, looked up): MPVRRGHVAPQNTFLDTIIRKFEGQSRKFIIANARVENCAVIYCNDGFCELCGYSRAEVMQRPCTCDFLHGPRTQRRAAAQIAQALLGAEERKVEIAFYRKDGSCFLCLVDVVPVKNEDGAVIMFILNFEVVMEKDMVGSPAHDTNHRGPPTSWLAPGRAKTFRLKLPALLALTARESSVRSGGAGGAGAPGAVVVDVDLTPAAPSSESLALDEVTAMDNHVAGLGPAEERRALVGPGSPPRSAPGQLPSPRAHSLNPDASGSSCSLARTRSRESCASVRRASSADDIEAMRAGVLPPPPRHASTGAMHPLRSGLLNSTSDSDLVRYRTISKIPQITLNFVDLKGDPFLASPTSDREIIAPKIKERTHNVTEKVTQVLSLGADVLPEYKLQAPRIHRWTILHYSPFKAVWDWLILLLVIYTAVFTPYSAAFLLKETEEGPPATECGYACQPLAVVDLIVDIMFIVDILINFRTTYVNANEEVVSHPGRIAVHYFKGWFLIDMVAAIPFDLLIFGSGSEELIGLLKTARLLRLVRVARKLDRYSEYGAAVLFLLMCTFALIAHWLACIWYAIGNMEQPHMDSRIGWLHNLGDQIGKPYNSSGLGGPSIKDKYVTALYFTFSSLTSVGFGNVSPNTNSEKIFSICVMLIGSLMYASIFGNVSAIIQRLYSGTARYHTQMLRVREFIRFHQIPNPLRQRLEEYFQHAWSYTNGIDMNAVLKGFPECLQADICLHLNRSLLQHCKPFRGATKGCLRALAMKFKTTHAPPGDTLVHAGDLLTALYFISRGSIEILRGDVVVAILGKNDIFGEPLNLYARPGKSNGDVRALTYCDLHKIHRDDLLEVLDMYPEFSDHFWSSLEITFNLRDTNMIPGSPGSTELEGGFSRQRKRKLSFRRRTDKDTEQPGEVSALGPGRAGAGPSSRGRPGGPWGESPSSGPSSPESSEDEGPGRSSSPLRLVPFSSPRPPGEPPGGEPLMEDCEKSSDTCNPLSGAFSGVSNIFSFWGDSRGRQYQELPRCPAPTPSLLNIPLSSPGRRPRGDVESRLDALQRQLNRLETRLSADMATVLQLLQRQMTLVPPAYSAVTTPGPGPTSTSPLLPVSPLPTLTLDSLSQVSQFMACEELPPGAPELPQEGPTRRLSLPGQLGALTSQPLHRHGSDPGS

Row | Compound | hERG current change (%, negative = inhibition) at 1uM
1 | OC1(c2ccc(Cl)cc2)CCN(Cc2c[nH]c3ccccc23)CC1 | -27.6%
2 | O=C(N/C(=C\c1ccco1)C(=O)N1CCOCC1)c1ccc([N+](=O)[O-])cc1 | -55.9%
3 | Cc1ccccc1NC(=O)N1CCN(C/C=C/c2ccccc2)CC1 | 11%
4 | COc1cc2c(cc1OC)C(COc1ccccc1OC)N(C(=O)C(C)(C)C)CC2 (stereo not shown) | 5.43%
5 | O=C(O)CCn1nnc(-c2ccccc2)n1 | 10.7%
6 | COCCn1cc(C(=O)NCc2ccco2)c2c3ccccc3n(C)c2c1=O | 5.73%
7 | Nc1ncnc(Nc2c(F)cccc2F)n1 | 7.67%
8 | CCC(=O)N1CCN(c2ccnc3cc(Cl)ccc23)CC1 | -25.7%
9 | CCOC(=O)C1(CCOC)CCN(Cc2cccc(OCc3ccccc3)c2)CC1 | 3.99%
10 | Cc1c(N=C/C=C2\N(C)c3ccccc3C2(C)C)c(=O)n(-c2ccccc2)n1C | -15.5%
11 | Cc1nc2ccccn2c1CN(C)C(=O)C1CCC(=O)N(CCc2cccc(F)c2)C1 (stereo not shown) | -10.4%
12 | CCOC(=O)C1(CCOc2ccccc2)CCN(Cc2cnc(SC)nc2)CC1 | -28.4%
13 | CCOc1ccc(-c2nc(-c3ccccc3C)no2)cc1 | 10.9%
14 | OCCC1CN(Cc2cccn2-c2nccs2)CCN1Cc1ccccc1 (stereo not shown) | -21.7%
15 | CC1(C)CC(=O)CC2(C1)NCC(c1ccccc1Cl)c1c2[nH]c2ccccc12.Cl (stereo not shown) | -3.21%
16 | COc1cc(C)ccc1OCc1cc(C(=O)N(C)CCCN2CCOCC2)no1 | -7.67%
17 | CC(=O)Oc1ccc(/C=C(\NC(=O)c2ccco2)C(=O)NCc2ccccc2)cc1 | -58.9%
18 | Cl.Clc1ccc(CN2C3=NCCN3c3ccccc32)cc1 | -40.4%
19 | Cc1ccc(CN2CCN(CCCc3ccccc3)CC2CCO)cc1 (stereo not shown) | -68.7%
20 | CN1CCN(C(CNS(=O)(=O)c2ccc(Br)cc2)c2ccc3c(c2)OCO3)CC1 (stereo not shown) | -59.5%
21 | COc1ccccc1C(=O)Nc1ccnn1C1CCN(C/C=C/c2ccc(F)cc2)CC1 | -86.9%
22 | COc1cc(C(=O)NC2CCCCC2)ccc1OC1CCN(C(C)=O)CC1 | 11.4%
23 | CCCCN(C)Cc1c(O)ccc2c(-c3ccccc3)cc(=O)oc12 | -4.52%

Row | Compound | hERG current change (%, negative = inhibition) at 1uM
24 | Cc1cc(OCCN2CCCCCC2)ccc1[N+](=O)[O-].O=C(O)C(=O)O | -12.8%
25 | Cc1ccc2oc(=O)cc(CN3CCN(Cc4ccccc4)CC3)c2c1 | -18.6%
26 | CN(C)C(CNC(C(=O)Nc1ccc([N+](=O)[O-])cc1Br)c1ccccc1)c1ccccc1 (stereo not shown) | 11.9%
27 | COc1ccc(C2CC(c3cccc(OC)c3OC)n3nnnc3N2)cc1 (stereo not shown) | -4.26%
28 | O=C(COc1ccccc1)N1CCN(C(=O)c2ccc([N+](=O)[O-])cc2)CC1 | -19%
29 | COc1ccc(CCNCC(O)COc2cccc(Br)c2)cc1OC (stereo not shown) | -39.5%
30 | COc1ccccc1/C=C1\SC(=O)N(CCC(=O)N2CCCCC2CCO)C1=O (stereo not shown) | 14.7%
31 | CC(C)n1c(N2CCN(C(=O)c3cccs3)CC2)nc2ccccc21 | -26.9%
32 | CC(C)c1cc(N=NC(N)=O)cc(C(C)C)c1O | 6.77%
33 | Cc1c(C(=O)O)c(C(=O)O)nc2ccc(N3CCOCC3)cc12 | 10.3%
34 | CCC1C(=O)CC(c2ccc([N+](=O)[O-])cc2)NC1c1ccc([N+](=O)[O-])cc1 (stereo not shown) | -69.7%
35 | CCC(C(=O)NN1C(=O)c2ccccc2C1=O)c1ccccc1 (stereo not shown) | 13.8%
36 | CCOCCCN(C)C1CCN(C(=O)c2oc3ccccc3c2NC(=O)c2ccc([N+](=O)[O-])cc2)CC1 | -85.2%
37 | CCC(=O)NC(=S)Nc1ccc(NC(=O)COc2ccccc2)cc1 | 19.7%
38 | O=C(N/C(=C\c1ccco1)C(=O)N1CCCC1)c1ccccc1 | 14.4%
39 | CCOC(=O)/C(C#N)=C1/C=CN(c2ccccc2)C=N1 | 7.43%
40 | CCOC(=O)C1CCN(c2cc(C)nc3ccc(OC)cc23)CC1 | -56.1%
41 | O=c1[nH]c(SCc2ccccc2)nc2c1cnn2-c1ccc(F)cc1 | 4.7%
42 | O=C1CC2(CCN(C(=O)c3cccc(Br)c3)CC2)Oc2ccccc21 | -56%
43 | COc1ccc(OCC(O)Cn2c(=N)n(CCN3CCOCC3)c3ccccc32)cc1.Cl (stereo not shown) | -10.5%
44 | COc1ccc(S(=O)(=O)NCC(c2cccnc2)N2CCN(Cc3ccccc3)CC2)cc1C (stereo not shown) | -65.5%
45 | CCOc1ccc(S(=O)(=O)NCC(c2ccc3c(c2)OCO3)N2CCN(C)CC2)cc1 (stereo not shown) | -3.34%
46 | CCn1c(SCC(=O)c2cc(C)n(-c3ccc(C(=O)OC)cc3)c2C)nnc1-c1cccnc1 | 1.88%
